The AC50 is the concentration at which the activity in the assay is half-maximal.

Structures are written as SMILES. The source made the active and inactive calls. How the source made its calls: active means hit-call score of the fitted dose curve at least 0.9, where 1 is the maximum; inactive means score below 0.9.

These results are taken from PubChem BioAssay (EPA / NIEHS).

The first assay can be described thus: CCTE_Shafer_MEA_acute_burst_number: CCTE's Neural Acute Assay for Single-Electrode Bursts, Shafer Lab (AID 2284013). The essentials: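 Spontaneous network activity of primary rat cortical neurons was recorded extracellularly on microelectrode arrays at 37 C, with 40-min periods before and during exposure to 0.03-40 uM compound on DIV 13 or 15.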
`O=C1c2ccccc2C(=O)N1SC(Cl)(Cl)Cl`: the molecule was called inactive.
Turning to `COP(=S)(OC)Oc1ccc(SC)c(C)c1`, the AC50 is 6.28 µM (active).
In the case of `C[C@H]1[C@H](c2ccc(Cl)cc2)SC(=O)N1C(=O)NC1CCCCC1`, the AC50 was 10.3 µM (active).
On to `CNC(=O)/C=C(\C)OP(=O)(OC)OC`, for which the call was inactive.
On to `O=[N+]([O-])/N=C1\NCCN1Cc1ccc(Cl)nc1`, for which the molecule was classed as inactive.
Take `Clc1ccccc1-c1nnc(-c2ccccc2Cl)nn1`: the molecule was classed as inactive.
For `CC(C)OC(=O)Nc1cccc(Cl)c1`, the molecule was classed as inactive.
`CCCN(CCC)c1c([N+](=O)[O-])cc(C(F)(F)F)cc1[N+](=O)[O-]`: the molecule was classed as inactive.
On to `N#CN`, for which the result was inactive.

A short description of the next assay: CCTE_Shafer_MEA_acute_burst_duration_mean: CCTE's Neural Acute Assay for Mean Burst Duration, Shafer Lab (AID 2284014).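 Further: hits are decreases in mean burst duration relative to DMSO controls.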 The essentials: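 Read-out is the per-well percent change in mean burst duration (first to last spike within a single-electrode burst) between 40-min recordings before and after compound. Cultures were primary rat cortical neurons on MEAs, dosed at 0.03-40 uM on DIV 13 or 15.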
Regarding `O=C1c2ccccc2C(=O)N1SC(Cl)(Cl)Cl`, the molecule was classed as inactive.
As to `COP(=S)(OC)Oc1ccc(SC)c(C)c1`, the molecule was called inactive.
In the case of `C[C@H]1[C@H](c2ccc(Cl)cc2)SC(=O)N1C(=O)NC1CCCCC1`, the AC50 is 20 µM (active).
As to `CNC(=O)/C=C(\C)OP(=O)(OC)OC`, the molecule was classed as inactive.
Turning to `O=[N+]([O-])/N=C1\NCCN1Cc1ccc(Cl)nc1`, the result was inactive.
Turning to `Clc1ccccc1-c1nnc(-c2ccccc2Cl)nn1`, the molecule was classed as inactive.
As for `CC(C)OC(=O)Nc1cccc(Cl)c1`, the call was inactive.
Same read-out and setting: the entry for `CCCN(CCC)c1c([N+](=O)[O-])cc(C(F)(F)F)cc1[N+](=O)[O-]` is “inactive”.
Take `N#CN`: the call was inactive.

Another assay can be described thus: CCTE_Shafer_MEA_acute_per_burst_spike_number_mean: CCTE's Neural Acute Assay for Average Number of Spikes Per Burst, Shafer Lab (AID 2284015).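 Further: hits are decreases in mean spikes per burst versus baseline.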 The gist of the method:
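We recorded spontaneous network firing of rat cortical neurons for 40 min before and 40 min during exposure to compound at 0.03-40 uM, at 37 C. Spikes were detected adaptively at 8x rms noise, and the change in average spikes per burst was fitted against DMSO.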
On to `O=C1c2ccccc2C(=O)N1SC(Cl)(Cl)Cl`, for which the molecule was called inactive.
As for `COP(=S)(OC)Oc1ccc(SC)c(C)c1`, the call was inactive.
With `C[C@H]1[C@H](c2ccc(Cl)cc2)SC(=O)N1C(=O)NC1CCCCC1`, the AC50 is 17.2 µM (active).
With `CNC(=O)/C=C(\C)OP(=O)(OC)OC`, the molecule was classed as inactive.
The same measure, in the same setting: with `O=[N+]([O-])/N=C1\NCCN1Cc1ccc(Cl)nc1` the entry was “inactive”.
In the case of `Clc1ccccc1-c1nnc(-c2ccccc2Cl)nn1`, the result was inactive.
Regarding `CC(C)OC(=O)Nc1cccc(Cl)c1`, the molecule was called inactive.
As for `CCCN(CCC)c1c([N+](=O)[O-])cc(C(F)(F)F)cc1[N+](=O)[O-]`, the result was inactive.
Turning to `N#CN`, the call was inactive.
